Screening results as filed in PubChem.
Hits are enriched below; roughly 12% of the tested compounds scored in any of these assays.
PLK1 PBD block = qHTS for Inhibitors of PLK1-PDB (polo-like kinase 1 - polo-box domain): Primary Screen. Plk1 PBD binding of FITC phosphopeptide, fluorescence polarization. Potency, µM, without a hit: max response, negative = inhibition, usual class: inhibitors. 360,000 tested, 2.8% active; also: series mostly up to about 57 µM; % is scaled to controls: 0 for no effect and ±100 for the full control effect; nearly all actives have a fitted effect of over 65% in size
JMJD2A Tudor = qHTS Assay for Inhibitors of JMJD2A-Tudor Domain; 390,000 tested, 4.4% active; Potency, µM (titrated, usually from 114 µM), inactives show at the highest dose activity change, negative = inhibition, usual class: inhibitors; AlphaScreen JMJD2A-Tudor / H3K4me3 peptide binding; AID 504339, 2011; also: % is scaled to controls: 0 for no effect and ±100 for the full control effect; nearly all actives have a fitted effect of over 50% in size
G9a block = qHTS Assay for Inhibitors of Histone Lysine Methyltransferase G9a. Histone-lysine N-methyltransferase EHMT2 (Homo sapiens), Q96KQ7. G9a H3K9 monomethylation, AlphaScreen, 2 h. Potency, µM (series often up to 102 µM), without a hit: at the highest dose activity, negative = inhibition, most hits filed as inhibitors. 350,000 tested, 8.8% active; also: % is scaled to controls: 0 for no effect and ±100 for the full control effect; nearly all actives have a fitted effect of over 75% in size
Target sequence (Q96KQ7 913-1193 limits assumed): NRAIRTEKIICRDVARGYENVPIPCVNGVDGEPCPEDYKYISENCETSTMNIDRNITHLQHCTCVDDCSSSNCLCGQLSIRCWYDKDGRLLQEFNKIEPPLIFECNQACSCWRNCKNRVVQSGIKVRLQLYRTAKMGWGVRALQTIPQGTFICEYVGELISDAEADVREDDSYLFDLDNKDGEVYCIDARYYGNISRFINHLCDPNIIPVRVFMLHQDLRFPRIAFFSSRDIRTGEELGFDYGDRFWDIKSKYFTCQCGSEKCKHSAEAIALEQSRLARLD
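G9a (20 nM) was preincubated 15 min with compound, then reacted 2 h at room temperature with 500 nM biotin-H3K9 peptide and 20 µM SAM. Monomethyl-H3K9 detected by AlphaScreen using anti-H3K9me1 antibody.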
HP1b chromo inh = HTS for Inhibitors of HP1-beta Chromodomain Interactions with Methylated Histone Tails. Chromobox protein homolog 1 (Homo sapiens), P83916. AlphaScreen HP1-beta / biotin-H3K9me3 peptide binding. Potency, µM (doses to about 114 µM), for the others: top-dose activity change, negative = inhibition, actives largely listed as inhibitors. 390,000 tested, 0.56% active. AID 540317, 2011; also: nearly all actives have a fitted effect of over 70% in size
Target sequence (P83916 whole entry, looked up): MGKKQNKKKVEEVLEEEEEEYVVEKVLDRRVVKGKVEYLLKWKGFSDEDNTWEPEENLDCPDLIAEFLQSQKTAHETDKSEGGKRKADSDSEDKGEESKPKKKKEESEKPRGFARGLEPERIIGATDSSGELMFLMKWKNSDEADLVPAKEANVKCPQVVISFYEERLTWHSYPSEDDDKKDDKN
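HP1-beta protein (50 nM final) preincubated 30 min at room temperature with biotinylated H3(1-18)K9me3 peptide (50 nM) in PBS pH 7.4, 0.01% Tween-20, then compound added for 30 min. AlphaScreen streptavidin donor/nickel chelate acceptor beads (10 ug/mL final), 30 min dark, luminescence read.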
Sfp PPTase inh = qHTS Assay for Inhibitors of Bacillus subtilis Sfp phosphopantetheinyl transferase (PPTase). 4'-phosphopantetheinyl transferase ffp (Bacillus subtilis), Q9F4F7. Biochemical Sfp PPTase activity, qHTS. Potency, µM, without a hit: largest response in the series, negative = inhibition, hits mostly inhibitors. 310,000 tested, 3.5% active. AID 1490, 2009;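 also: the enzyme is Sfp with the accession as filed and its product quenches rhodamine fluorescence; 0% = enzyme reaction without inhibitor and -100% = no enzyme wells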
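Reaction rates are the 30-min fluorescence difference (ex 525, em 598 nm) in wells containing 15 nM Sfp, 5 uM rhodamine-CoA and 12.5 uM BHQ-2-YbbR at pH 7.6 with 10 mM MgCl2.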
BAZ2B block = qHTS Assay for Inhibitors of BAZ2B | AlphaScreen BAZ2B-H3K14Ac peptide displacement | Potency, µM (doses to about 114 µM), inactives show top-dose activity change, negative = inhibition, hits mostly inhibitors | 360,000 tested, 4.4% active | AID 504333, 2011; also: % is scaled to controls: 0 for no effect and ±100 for the full control effect; nearly all actives have a fitted effect of over 60% in size
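Multi-concentration screen (max 110 uM) measuring displacement of acetylated histone H3 peptide from BAZ2B by AlphaScreen, using 50 nM protein, 50 nM peptide and 10 ug/mL streptavidin donor plus Ni-chelate acceptor beads.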
* = called active by the depositor; ? = inconclusive; nt = no result shown; [ ] = another dose, or the depositor's remark. Calls follow the shape of the dose curve; as a rule, active = well fitted curve in the direction sought with a large enough effect; inconclusive = small, poorly fitted or top-dose-only effect, or another doubt; inactive = no such curve, though single readings can be large; an effect the other way counts as inactive or inconclusive. Potency is read from the fitted curve at half-maximal effect.

SMILES	PLK1 PBD block	JMJD2A Tudor	G9a block	HP1b chromo inh	Sfp PPTase inh	BAZ2B block
CN(C)CCCNC(=S)NCC(c1ccc(Cl)cc1Cl)c1c[nH]c2ccccc12 (stereo not given)	-9.0%	?	?	-17.3%[57 µM]	50.1µM*	?
C=C1c2cccc(O)c2C(O)=C2C(=O)[C@]3(O)C(O)=C(C(N)=O)C(=O)C(N(C)C)C3C(O)C12 (stereo not given in full)	nt	nt	?	nt	-45.2%	nt
COc1cccc(NC(=O)CN(CCc2ccccc2)S(=O)(=O)c2ccc(Cl)cc2)c1	nt	28.2µM*	14.1µM*	-18.7%	nt	?
COc1ccc(C(=O)N/C(=C\c2cn(S(=O)(=O)N(C)C)c3ccccc23)C(=O)NCCCn2ccnc2)cc1	-6.1%	?	1.5%	21.5%	12.7%	31.6µM*
CC(=O)c1cccc(NC(=O)C2CCCN(C(=O)c3cnn(-c4ccccc4)c3-n3cccc3)C2)c1 (stereo not given)	nt	-16.1%	1.0%[59 µM]	33.2%	nt	-31.4%
COc1cccc(N2CCN(C(=O)c3oc4ccccc4c3NC(=O)CCc3cc(OC)no3)CC2)c1	-3.7%	?	56.2µM*	2.6%	-3.4%	?
CCOc1ccc(C(=O)CCC(=O)Nc2ncccc2O)cc1	-12.5%	-31.0%	1.1%[2.33 µM]	13.0%	nt	56.2µM*
CCc1cccc(NC(=O)c2ccc3c(=O)n4nc(Nc5ccccc5OC)sc4nc3c2)c1	nt	-6.2%	-25.3%[59 µM]	19.8%	nt	-19.2%
CN(C/C=C/c1ccccc1[N+](=O)[O-])Cc1ccccc1	2.3%	28.2µM*	-8.5%[0.501 µM]	?	-11.3%	56.2µM*
COc1ccc(OC)c(C2C(C(=O)c3cc4ccccc4o3)=C(O)C(=O)N2c2cc(C)on2)c1 (stereo not given)	-27.6%	-31.1%	?	-5.5%	6.3%	-4.3%
O=C(c1ccco1)N1CCC2(CCCN(C(c3ccccc3)c3ccccc3)C2)CC1	nt	nt	-6.8%[12.7 µM]	nt	-11.6%	nt
COC(=O)C[C@H]1c2ccccc2[C@H]2C(=C[C@@H](C)[C@H]3C(=O)N(O)C(=O)[C@H]32)N1C(=O)OC	nt	nt	nt	nt	9.7%	nt
CCc1ccc2c(COC(=O)c3n[nH]c4ccccc34)cc(=O)oc2c1	-7.0%	?	35.5µM*	41.5%	-9.0%	-1.5%
COc1ccc(C)cc1NCc1ccc(OC)c(C)c1OC	-3.6%	20µM*	8.91µM*	?	-29.4%	22.4µM*
CCn1c(C)nc2cc(C(=O)N/N=C/c3cccc(OC)c3O)ccc21	-0.2%	?	79.4µM*	-5.6%	21.8%	-16.3%
CCC1CCCCN1CCCNC(=O)c1sc2nc(C)cc(C)c2c1-n1cccc1 (stereo not given)	nt	-20.9%	-35.2%[59 µM]	26.8%	nt	-5.9%
COc1ccccc1NS(=O)(=O)c1ccc2oc(N)nc2c1	?	-7.7%	25.1µM*	-9.4%	?	1.6%
O=C(COC(=O)c1cc(S(=O)(=O)N2CCOCC2)ccc1O)Nc1ccc2c(c1)OCO2	-5.3%	-29.4%	nt	12.6%	nt	nt
CC(C)C[C@H](NC(=O)[C@H](CCCCN)NC(=O)CNC(=O)[C@H](CC(C)C)NC(=O)[C@@H](NC(=O)[C@@H]1CSSC[C@H](N)C(=O)N[C@@H](CO)C(=O)N[C@@H](CC(N)=O)C(=O)N[C@@H](CC(C)C)C(=O)N[C@@H](CO)C(=O)N[C@@H]([C@@H](C)O)C(=O)N1)C(C)C)C(=O)N[C@@H](CO)C(=O)N[C@@H](CCC(N)=O)C(=O)N[C@@H](CCC(=O)O)C(=O)N[C@@H](CC(C)C)C(=O)N[C@@H](Cc1cnc[nH]1)C(=O)N[C@@H](CCCCN)C(=O)N[C@@H](CC(C)C)C(=O)N[C@@H](CCC(N)=O)C(=O)N[C@H](C(=O)N[C@@H](Cc1ccc(O)cc1)C(=O)N1CCC[C@H]1C(=O)N[C@@H](CCCNC(=N)N)C(=O)N[C@H](C(=O)N[C@@H](CC(N)=O)C(=O)N[C@H](C(=O)NCC(=O)N[C@@H](CO)C(=O)NCC(=O)N[C@H](C(=O)N1CCC[C@H]1C(N)=O)[C@@H](C)O)[C@@H](C)O)[C@@H](C)O)[C@@H](C)O	nt	nt	nt	nt	-6.3%	nt
CCc1nc(N2CCN(Cc3ccc4c(c3)OCO4)CC2)c2oc3ccccc3c2n1	-3.5%	?	?	?	35.5µM*	70.8µM*
COc1ccc(NC(=O)CSc2nc(-c3cccs3)cc(C(F)(F)F)n2)c(OC)c1	nt	-10.7%	19.8%[59 µM]	48.6%	nt	2.3%
COc1ccc(Br)cc1/C=N/Nc1cccc(C(=O)O)c1	?	-26.4%	10µM*	5.2%	6.6%	-27.2%
CCN1CCN(c2ncc3c(n2)CCN(Cc2cc(Br)cs2)C3)CC1	nt	79.4µM*	22.4µM*	3.9%	nt	50.1µM*
